D1 PAM = enhances dopamine response at the human D1 receptor | potentiation, % at 10 µM | HEK293 TREx D1 cells, calcium flux, dopamine EC20 potentiation | AID 504651 | hit rate 0.036% among 360,000; in the data active = potentiation above about 30%; also: 0% is about no effect
Target sequence (P21728 whole entry, looked up): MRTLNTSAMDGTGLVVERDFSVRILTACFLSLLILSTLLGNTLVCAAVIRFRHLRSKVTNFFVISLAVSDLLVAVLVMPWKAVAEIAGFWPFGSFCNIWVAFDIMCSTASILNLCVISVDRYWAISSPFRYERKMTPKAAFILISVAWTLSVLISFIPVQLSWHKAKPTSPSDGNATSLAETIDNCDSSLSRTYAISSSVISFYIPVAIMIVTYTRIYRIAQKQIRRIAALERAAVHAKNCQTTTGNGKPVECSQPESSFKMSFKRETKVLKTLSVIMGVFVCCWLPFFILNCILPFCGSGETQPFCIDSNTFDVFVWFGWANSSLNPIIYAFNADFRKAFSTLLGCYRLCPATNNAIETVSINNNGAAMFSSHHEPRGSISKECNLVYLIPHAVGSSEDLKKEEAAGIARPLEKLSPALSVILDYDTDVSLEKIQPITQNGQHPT
D1 antagonist = blocks dopamine activation of the human D1 receptor; HEK293 TREx D1 cells, calcium flux, dopamine EC80; stronger effect = lower value; activity change, negative = inhibition, % at 10 µM; hit rate 3.2% among 360,000; AID 504652; in the data active = activity change below about -30%; also: % is scaled to controls: 0 for no effect and ±100 for the full control effect
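Inducible Hek293 Trex D1 cells (tetracycline, overnight, 30 C). Calcium dye 30–90 min RT. Antagonist mode: EC80 dopamine added after 180 s compound read.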
D1 agonist = human D1 receptor agonism. activation, % at 2 µM. P21728. AID 504660. hit rate 1% among 360,000. HEK293 T-REx D1 cells, calcium flux, agonist mode; in the data active = activation above about 30%; also: 0% is about no effect
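Agonism was scored from calcium flux recorded over 180 s (1 read/s) after pintool compound addition, following a 10-cycle baseline. Cells were inducible force-coupled HEK293 TREx D1, plated overnight at 30 C and loaded with no-wash calcium dye.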
USP2a block = inhibitors of human ubiquitin-specific protease USP2a. AID 463254. Potency, µM (top dose mostly 38.3 µM), for inactives: top-dose activity change, negative = inhibition, actives largely listed as inhibitors. hit rate 0.01% among 330,000. USP2 core, Ub-CHOP2 coupled fluorogenic reporter, 485/531. O75604;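 also: potency is read from the fitted curve at half-maximal effect; plate controls were DMSO wells for no effect and full inhibition by NEM control for full effect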
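USP2 core (10nM final) preincubated 30min RT with compound in 20mM Tris-HCl pH 8.0, 2mM CaCl2, 2mM beta-mercaptoethanol, 0.05% CHAPS; 25nM Ub-CHOP2 plus 25nM reporter substrate added, fluorescence (Ex485/Em531) read after 60min.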
GALK inhibitor = blocks human galactokinase activity; P51570; Purified GALK, Kinase-Glo residual ATP luminescence; Potency, µM (titrated, usually from 57.5 µM), inactives show top-dose activity change, negative = inhibition, actives largely listed as inhibitors; hit rate 0.007% among 270,000; also: potency is read from the fitted curve at half-maximal effect; % is scaled to controls: 0 for no effect and ±100 for the full control effect
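Quantitative HTS: GALK 5 nM, ATP 35 uM, galactose 100 uM, 1 h room temperature, then luciferase-based ATP detection.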
Eya2 phos inh = blocks the phosphatase activity of human Eya2 | O00167 | recombinant Eya2, OMFP fluorescence dephosphorylation (OMFP is methylfluorescein phosphate) | Potency, µM (titrated, usually from 76.9 µM), for inactives: top-dose activity, negative = inhibition, actives largely listed as inhibitors | hit rate 0.006% among 330,000 | AID 488837; also: potency is read from the fitted curve at half-maximal effect; % is scaled to controls: 0 for no effect and ±100 for the full control effect
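Eya2 protein (added as 0.2 uM solution) was preincubated with compound for 10 min at ambient temperature in 50 mM HEPES pH 7.5, 50 mM NaCl, 5 uM MgCl2, 0.05% BSA, 1 mM DTT. OMFP (added at 50 uM) then reacted 10 min; fluorescence read at 485/525 nm.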
The depositor's hits bear a star; ? = inconclusive; nt = no result shown; [ ] = remark or other dose. Sampled rows, rich in hits. Any-hit rate of the full collection: about 3.9%. Unless noted, calls follow the shape of the dose curve; as a rule, active = well fitted inhibition curve with a large enough effect; inconclusive = small, poorly fitted or top-dose-only effect, or effect the other way; inactive = flat fitted curve, though single readings scatter.

SMILES	D1 PAM	D1 antagonist	D1 agonist	USP2a block	GALK inhibitor	Eya2 phos inh
COCCCNC(=O)CSc1nc(-c2cccc(F)c2)[nH]c1-c1ccccc1	-2.5	5.1	4.0	nt	nt	nt
CCC(=O)NC(c1ccc(F)cc1)c1cc(Cl)c2cccnc2c1O (stereo not drawn)	6.0	-7.0	8.2	nt	nt	nt
CN1CCN(C2=Nc3c(Cl)cc(Cl)c4cccc2c34)CC1	-1.9	-8.8	5.8	7.0%	7.6%	-24.1%
CCOc1ccc(-n2ccnc2SCC(=O)Nc2cc(C)ccc2C)cc1	-6.7	-45.6*	-0.6	nt	nt	nt
CCCS(=O)(=O)c1nc(S(=O)(=O)c2ccc(C)cc2)c(NCC(C)C)s1	-2.4	1.5	22.9	nt	nt	nt
CC1(C)CC(O)C(C)(C)N1O (stereo not drawn)	0.1	168.5	36.5*	-3.3%	-0.1%	-21.8%
COc1ccc(-c2nc3cc(C(C)C)ccc3o2)cc1NC(=O)c1ccc(C)c(Cl)c1	6.5	-10.1	5.0	nt	nt	nt
Cc1cc(C)cc(NC(=O)N2CCC(C(N)=O)(N3CCCCC3)CC2)c1	-1.4	-7.8	1.6	nt	nt	nt
CCCC(C)C(=O)Nc1ccc(Cl)cn1 (stereo not drawn)	-1.9	-34.3*	0.2	0.5%	2.0%	11.8%
Cc1ccc(C)c(N2CCN(CCCNC(=O)c3cnn(-c4ccc(F)cc4)c3C3CCN(C(=O)OC(C)(C)C)CC3)CC2)c1	-4.4	-32.1*	4.1	nt	nt	nt
CN1C(=CC=C2C=C(I)C(=O)C(I)=C2)C(C)(C)c2ccccc21	-2.5	-42.4*	19.1	-0.6%	23.0%	-10.5%
Cc1ccc(C(=O)Nc2ccc(N3CCOCC3)cc2N2CCOCC2)cc1	-18.7	-68.9*	2.3	3.4%	3.9%	2.3%
C=C(C)CN(CC)C(=O)COc1ccc(S(=O)(=O)Nc2ccc(OC)cc2)cc1	-7.4	-28.1	52.1*	-6.7%	0.5%	0.1%
Cc1cc(C)cc(NC(=O)CCS(=O)(=O)c2ccc3c(c2)oc(=O)n3C)c1	-2.1	-5.6	0.3	nt	nt	nt
COc1ccc(NC(=O)c2ccco2)cc1NC(=O)COc1ccc(C)cc1C	-4.9	-12.6	0.9	nt	nt	nt
N#C/C(=N\Nc1cccc([N+](=O)[O-])c1)C(=O)c1ccc(Br)cc1	-2.9	-34.2*	21.3	-5.2%	-9.3%	3.7%
O=C(O)CCC(=O)N1CCN(c2ncccn2)CC1	2.0	-31.6*	3.0	2.5%	4.7%	16.4%
Cc1oc(-c2cccc(Cl)c2)nc1CS(=O)(=O)CC(=O)NC(C)CCc1ccccc1 (stereo not drawn)	-1.2	-3.7	0.9	nt	nt	nt
Cc1cccc2cc3c(N)c(C(=O)N4CCc5ccccc54)sc3nc12	4.0	-26.2	126.4*	10.2%	-0.3%	-5.3%
CC(C)Oc1ccc(CNC(=O)Cc2ccc(NC(=O)N3CCSc4ncccc43)cc2)cc1	-2.1	5.0	6.1	nt	nt	nt
Cc1ccccc1CCNC(=O)c1ccc2c(c1)nc1n2CCC(C)C1 (stereo not drawn)	-0.5	-3.3	-1.1	nt	nt	nt
O=C(CSc1nc(=O)[nH]c2c1CCCC2)NCc1ccccc1Cl	0.5	nt	15.0	nt	nt	nt
COCc1cc(C)nc(SCc2ccccc2Cl)c1C#N	-1.4	7.2	6.4	3.2%	-2.4%	4.5%
CCNC(=S)Nc1ccc(NC(=O)c2ccccc2O)cc1	0.5	29.1	1.4	-0.8%	5.3%	-4.8%
CC(C)(C)OC(=O)N[C@@H](Cc1ccccc1)c1nnc(S(=O)(=O)Cc2ccccc2)o1	-11.7	-47.5*	5.3	1.3%	-0.1%	-7.8%
SMILES	D1 PAM	D1 antagonist	D1 agonist	USP2a block	GALK inhibitor	Eya2 phos inh
COc1ccc(-n2ccnc(NCc3cccs3)c2=O)cc1	-3.5	-33.5*	1.9	nt	nt	nt
CCc1ccc(NC(=O)C(=O)NCCc2csc(-c3ccc(C(F)(F)F)cc3)n2)cc1	-6.0	-0.4	4.0	nt	nt	nt
Cc1ccccc1C(=O)NCCc1sc(-c2ccc(Cl)cc2)nc1C	-3.4	-37.6*	2.3	nt	nt	nt
COc1ccc2cc(C(C)=O)c(=O)oc2c1	0.1	2.1	2.6	-0.5%	2.6%	1.4%
CCOCCCn1c(=N)c(C(=O)NCc2cccnc2)cc2c(=O)n3ccccc3nc21	0.8	0.7	0.5	nt	nt	nt
CCOC(=O)Cn1c(S(=O)(=O)Cc2ccc(F)cc2)nc(-c2ccccc2)c1-c1ccccc1	-4.5	10.5	2.1	0.5%	5.5%	-7.6%
CCC1(C)Cc2nc3[nH]c(=S)n(-c4ccc(C)cc4)c(=O)c3cc2CO1 (stereo not drawn)	6.7	-2.2	1.6	3.8%	-1.0%	4.7%
CN(C)c1ccc(C(=O)Nc2sc(Nc3ccccc3)nc2C(N)=O)cc1	-2.8	-10.7	5.0	nt	nt	nt
O=C(CSc1nnc(CCCN2C(=O)c3cccc4cccc(c34)C2=O)n1-c1ccccc1)N1CCCCC1	-7.0	-79.1*	2.9	6.2%	0.0%	-9.5%
COc1ccc(/C=C(\C#N)c2nc(-c3cc4c(ccc5ccccc54)oc3=O)cs2)cc1O	-3.0	-11.3	16.1	nt	nt	nt
COc1ccccc1N1C(=O)C2C(C(=O)c3ccccc3)=NN(c3ccc(C)cc3)C2C1=O (stereo not drawn)	0.7	10.6	150.0*	?	-2.6%	39.6%
CCCNC(=O)COC(=O)c1cccnc1Nc1ccccc1F	-3.9	-32.5*	0.0	-5.9%	nt	-1.8%
Cc1c(-c2nc3ccccc3[nH]2)cnn1C	-2.4	-30.2*	1.1	3.5%	nt	-3.3%
COc1ccccc1Cn1cc(C(=O)c2ccc(C)cc2)c(=O)c2cc3c(cc21)OCCO3	-1.7	0.9	3.1	nt	nt	nt
COc1ccc(OC)c(CCNC(=O)c2c(C)oc3ncn(CC(C)C)c(=O)c23)c1	-3.1	-11.6	2.3	nt	nt	nt
CCOc1ccc(Nc2sc(C(=O)c3ccc(F)cc3)c(N)c2S(=O)(=O)c2ccc(C)cc2)cc1	-0.5	-40.6*	48.1*	nt	nt	nt
COc1ccc(/C=C/C(=O)OCC(=O)c2c(N)n(C)c(=O)n(C)c2=O)cc1	1.4	-32.2*	13.4	1.0%	-4.3%	-1.6%
O=[N+]([O-])c1ccc2nc(-c3ccc(Cl)cc3)[nH]c2c1	-3.6	-49.0*	26.6	2.1%	nt	-11.4%
NCCc1nnc(SCc2ccc(Cl)cc2)o1	0.2	-1.5	0.3	nt	nt	nt
Cc1ccsc1/C=N/NC(=O)c1ccc2ccccc2c1	-11.4	-48.9*	-0.2	2.5%	-0.3%	5.6%
Cc1ccc(N(CC(=O)Nc2ccc(C)c(Cl)c2)S(=O)(=O)c2cccs2)cc1	-1.4	-13.4	8.6	nt	nt	nt
Cc1ccc(NC(=O)C2CCC(=O)N2C(=O)OCc2ccccc2)cc1 (stereo not drawn)	-5.3	-2.8	-0.1	3.1%	-0.5%	-7.6%
Cc1cccc(NC(=O)Cn2c(=O)n(Cc3ccc4c(c3)OCO4)c(=O)c3oc4ccccc4c32)c1C	-4.5	0.0	0.8	nt	nt	nt

Screening data from PubChem.
